{"source": "PubChem BioAssay AID1159580", "about": "(chemical genetic matrix, 2015)", "assay": "chemical genetic growth profiling, strain panel (AID 1159580);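 note: tested at 20 µM; growth read once vehicle control cultures reached saturation at 30 °C; 1 = growth at the plate median or of vehicle wells; lower values mean less growth of the strain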", "details": "S. cerevisiae deletion strains, growth OD", "note": "Where “and” joins values, the source holds several entries; their conditions need not be identical. Identical values can stand only once. Hit rate of the full screen: of about 5,500 compounds, about 2,000 (36%) were called active. Another 18% or so got no clear call; they are omitted. Cut-off read from the data, not from the text of the source: active = normalized growth mostly below about 0.91 (no sharp cut-off); inconclusive = no clear call, values can overlap the other calls; inactive = mostly above about 0.92. This is one part of the list. More than one record can exist for a structure, and the calls need not agree."}
{"compound": "O=C1CCc2cc(OCCCCc3nnnn3C3CCCCC3)ccc2N1", "values": [{"measurement": "normalized growth", "setting": "locus YAL013W, strain DEP1, stronger effect = lower value", "value": "1 (inactive)"}, {"measurement": "normalized growth", "setting": "locus YAL021C, strain ccr4, stronger effect = lower value", "value": "0.996 (inactive)"}, {"measurement": "normalized growth", "setting": "locus YAL026C, strain drs2, stronger effect = lower value", "value": "1.01 (inactive)"}, {"measurement": "normalized growth", "setting": "locus YAL030W, strain snc1, stronger effect = lower value", "value": "0.985 (inactive)"}, {"measurement": "normalized growth", "setting": "locus YAL040C, strain CLN3, stronger effect = lower value", "value": "1.01 (inactive)"}, {"measurement": "normalized growth", "setting": "locus YBL061C, strain skt5, stronger effect = lower value", "value": "0.991 (inactive)"}, {"measurement": "normalized growth", "setting": "locus YBR009C, strain hhf1, stronger effect = lower value", "value": "0.989 (inactive)"}, {"measurement": "normalized growth", "setting": "locus YBR021W, strain FUR4, stronger effect = lower value", "value": "1.03 (inactive)"}, {"measurement": "normalized growth", "setting": "locus YBR023C, strain chs3, stronger effect = lower value", "value": "1 (inactive)"}, {"measurement": "normalized growth", "setting": "locus YBR171W, strain sec66, stronger effect = lower value", "value": "0.981 (inactive)"}, {"measurement": "normalized growth", "setting": "locus YBR229C, strain ROT2, stronger effect = lower value", "value": "1 (inactive)"}, {"measurement": "normalized growth", "setting": "locus YBR231C, strain swc5, stronger effect = lower value", "value": "0.99 (inactive)"}, {"measurement": "normalized growth", "setting": "locus YBR279W, strain paf1, stronger effect = lower value", "value": "0.989 (inactive)"}, {"measurement": "normalized growth", "setting": "locus YCL011C, strain gbp2, stronger effect = lower value", "value": "0.995 (inactive)"}, {"measurement": "normalized growth", "setting": "locus YCL016C, strain dcc1, stronger effect = lower value", "value": "1 (inactive)"}, {"measurement": "normalized growth", "setting": "locus YCL029C, strain bik1, stronger effect = lower value", "value": "0.988 (inactive)"}, {"measurement": "normalized growth", "setting": "locus YCL061C, strain MRC1 (second series), stronger effect = lower value", "value": "0.0772 (active)"}, {"measurement": "normalized growth", "setting": "locus YCL061C, strain MRC1, stronger effect = lower value", "value": "0.988 (inactive)"}, {"measurement": "normalized growth", "setting": "locus YCL069W, strain vba3, stronger effect = lower value", "value": "0.982 (inactive)"}, {"measurement": "normalized growth", "setting": "locus YCR088W, strain abp1, stronger effect = lower value", "value": "0.992 (inactive)"}, {"measurement": "normalized growth", "setting": "locus YDL005C, strain med2, stronger effect = lower value", "value": "0.983 (inactive)"}, {"measurement": "normalized growth", "setting": "locus YDL035C, strain GPR1, stronger effect = lower value", "value": "1.01 (inactive)"}, {"measurement": "normalized growth", "setting": "locus YDL040C, strain nat1, stronger effect = lower value", "value": "0.988 (inactive)"}, {"measurement": "normalized growth", "setting": "locus YDL074C, strain BRE1, stronger effect = lower value", "value": "1.03 (inactive)"}, {"measurement": "normalized growth", "setting": "locus YDL101C, strain DUN1, stronger effect = lower value", "value": "1 (inactive)"}, {"measurement": "normalized growth", "setting": "locus YDL134C, strain PPH21, stronger effect = lower value", "value": "1.01 (inactive)"}, {"measurement": "normalized growth", "setting": "locus YDL185W, strain tfp1, stronger effect = lower value", "value": "0.993 (inactive)"}, {"measurement": "normalized growth", "setting": "locus YDL192W, strain arf1, stronger effect = lower value", "value": "0.971 (inactive)"}, {"measurement": "normalized growth", "setting": "locus YDR001C, strain nth1, stronger effect = lower value", "value": "0.998 (inactive)"}, {"measurement": "normalized growth", "setting": "locus YDR069C, strain doa4, stronger effect = lower value", "value": "0.987 (inactive)"}, {"measurement": "normalized growth", "setting": "locus YDR101C, strain arx1, stronger effect = lower value", "value": "0.977 (inactive)"}, {"measurement": "normalized growth", "setting": "locus YDR137W, strain rgp1, stronger effect = lower value", "value": "0.894 (inactive)"}, {"measurement": "normalized growth", "setting": "locus YDR150W, strain NUM1, stronger effect = lower value", "value": "1.01 (inactive)"}, {"measurement": "normalized growth", "setting": "locus YDR159W, strain sac3, stronger effect = lower value", "value": "0.978 (inactive)"}, {"measurement": "normalized growth", "setting": "locus YDR162C, strain NBP2, stronger effect = lower value", "value": "1.02 (inactive)"}, {"measurement": "normalized growth", "setting": "locus YDR195W, strain ref2", "value": "0.958 (inactive)"}, {"measurement": "normalized growth", "setting": "locus YDR297W, strain sur2, stronger effect = lower value", "value": "0.995 (inactive)"}, {"measurement": "normalized growth", "setting": "locus YDR318W, strain mcm21, stronger effect = lower value", "value": "1 (inactive)"}, {"measurement": "normalized growth", "setting": "locus YDR334W, strain swr1, stronger effect = lower value", "value": "0.999 (inactive)"}, {"measurement": "normalized growth", "setting": "locus YDR335W, strain msn5, stronger effect = lower value", "value": "0.981 (inactive)"}, {"measurement": "normalized growth", "setting": "locus YDR388W, stronger effect = lower value", "value": "0.99 (inactive)"}, {"measurement": "normalized growth", "setting": "locus YDR392W, strain spt3, stronger effect = lower value", "value": "0.984 (inactive)"}, {"measurement": "normalized growth", "setting": "locus YDR502C, strain sam2, stronger effect = lower value", "value": "1.02 (inactive)"}, {"measurement": "normalized growth", "setting": "locus YEL003W, strain gim4, stronger effect = lower value", "value": "1 (inactive)"}, {"measurement": "normalized growth", "setting": "locus YEL037C, strain rad23, stronger effect = lower value", "value": "0.999 (inactive)"}, {"measurement": "normalized growth", "setting": "locus YEL061C, strain CIN8 (second series), stronger effect = lower value", "value": "0.998 (inactive)"}, {"measurement": "normalized growth", "setting": "locus YEL061C, strain CIN8, stronger effect = lower value", "value": "1 (inactive)"}, {"measurement": "normalized growth", "setting": "locus YER002W, strain NOP16, stronger effect = lower value", "value": "1.01 (inactive)"}, {"measurement": "normalized growth", "setting": "locus YER015W, strain faa2, stronger effect = lower value", "value": "0.997 (inactive)"}, {"measurement": "normalized growth", "setting": "locus YER016W, strain bim1, stronger effect = lower value", "value": "0.993 (inactive)"}, {"measurement": "normalized growth", "setting": "locus YER110C, stronger effect = lower value", "value": "0.993 (inactive)"}, {"measurement": "normalized growth", "setting": "locus YER111C, strain swi4, stronger effect = lower value", "value": "0.979 (inactive)"}, {"measurement": "normalized growth", "setting": "locus YER155C, strain BEM2 (second series), stronger effect = lower value", "value": "0.965 (inactive)"}, {"measurement": "normalized growth", "setting": "locus YER155C, strain BEM2, stronger effect = lower value", "value": "1.02 (inactive)"}, {"measurement": "normalized growth", "setting": "locus YER167W, strain BCK2, stronger effect = lower value", "value": "1 (inactive)"}, {"measurement": "normalized growth", "setting": "locus YFR010W, strain ubp6, stronger effect = lower value", "value": "0.991 (inactive)"}, {"measurement": "normalized growth", "setting": "locus YGL078C, strain dbp3, stronger effect = lower value", "value": "1 (inactive)"}, {"measurement": "normalized growth", "setting": "locus YGL086W, strain mad1, stronger effect = lower value", "value": "1 (inactive)"}, {"measurement": "normalized growth", "setting": "locus YGL167C, strain pmr1, stronger effect = lower value", "value": "0.986 (inactive)"}, {"measurement": "normalized growth", "setting": "locus YGL173C, strain kem1, stronger effect = lower value", "value": "0.986 (inactive)"}, {"measurement": "normalized growth", "setting": "locus YGL227W, strain vid30, stronger effect = lower value", "value": "0.985 (inactive)"}, {"measurement": "normalized growth", "setting": "locus YGL240W, strain doc1, stronger effect = lower value", "value": "0.959 (inactive)"}, {"measurement": "normalized growth", "setting": "locus YGL248W, strain PDE1, stronger effect = lower value", "value": "1 (inactive)"}, {"measurement": "normalized growth", "setting": "locus YGL253W, strain hxk2, stronger effect = lower value", "value": "1 (inactive)"}, {"measurement": "normalized growth", "setting": "locus YGR078C, strain PAC10, stronger effect = lower value", "value": "1.02 (inactive)"}, {"measurement": "normalized growth", "setting": "locus YGR135W, strain pre9, stronger effect = lower value", "value": "0.997 (inactive)"}, {"measurement": "normalized growth", "setting": "locus YGR229C, strain SMI1, stronger effect = lower value", "value": "1.01 (inactive)"}, {"measurement": "normalized growth", "setting": "locus YGR252W, strain gcn5, stronger effect = lower value", "value": "0.956 (inactive)"}, {"measurement": "normalized growth", "setting": "locus YHR013C, strain ard1, stronger effect = lower value", "value": "0.99 (inactive)"}, {"measurement": "normalized growth", "setting": "locus YHR027C, strain rpn1, stronger effect = lower value", "value": "0.998 (inactive)"}, {"measurement": "normalized growth", "setting": "locus YHR030C, strain SLT2, stronger effect = lower value", "value": "1 (inactive) and 0.979 (inactive)"}, {"measurement": "normalized growth", "setting": "locus YHR079C, strain IRE1 (second series), stronger effect = lower value", "value": "0.995 (inactive)"}, {"measurement": "normalized growth", "setting": "locus YHR079C, strain IRE1, stronger effect = lower value", "value": "0.986 (inactive)"}, {"measurement": "normalized growth", "setting": "locus YHR094C, strain hxt1, stronger effect = lower value", "value": "0.993 (inactive)"}, {"measurement": "normalized growth", "setting": "locus YHR129C, strain ARP1, stronger effect = lower value", "value": "1 (inactive)"}, {"measurement": "normalized growth", "setting": "locus YHR142W, strain chs7, stronger effect = lower value", "value": "1 (inactive)"}, {"measurement": "normalized growth", "setting": "locus YHR200W, strain rpn10, stronger effect = lower value", "value": "0.995 (inactive)"}, {"measurement": "normalized growth", "setting": "locus YIL066C, strain RNR3, stronger effect = lower value", "value": "1.01 (inactive)"}, {"measurement": "normalized growth", "setting": "locus YIL073C, strain SPO22, stronger effect = lower value", "value": "0.989 (inactive)"}, {"measurement": "normalized growth", "setting": "locus YIL125W, strain kgd1, stronger effect = lower value", "value": "1.01 (inactive)"}, {"measurement": "normalized growth", "setting": "locus YIR030C, strain dcg1, stronger effect = lower value", "value": "0.998 (inactive)"}, {"measurement": "normalized growth", "setting": "locus YJL092W, strain hpr5, stronger effect = lower value", "value": "0.996 (inactive)"}, {"measurement": "normalized growth", "setting": "locus YJL095W, strain BCK1 (second series), stronger effect = lower value", "value": "0.984 (inactive)"}, {"measurement": "normalized growth", "setting": "locus YJL095W, strain BCK1, stronger effect = lower value", "value": "1.01 (inactive) and 0.989 (inactive)"}, {"measurement": "normalized growth", "setting": "locus YJL115W, strain asf1, stronger effect = lower value", "value": "0.999 (inactive)"}, {"measurement": "normalized growth", "setting": "locus YJL129C, strain trk1, stronger effect = lower value", "value": "0.973 (inactive)"}, {"measurement": "normalized growth", "setting": "locus YJL134W, strain LCB3, stronger effect = lower value", "value": "1 (inactive)"}, {"measurement": "normalized growth", "setting": "locus YJL154C, strain vps35, stronger effect = lower value", "value": "0.993 (inactive)"}, {"measurement": "normalized growth", "setting": "locus YJL164C, strain tpk1, stronger effect = lower value", "value": "1 (inactive)"}, {"measurement": "normalized growth", "setting": "locus YJL166W, strain qcr8, stronger effect = lower value", "value": "0.979 (inactive)"}, {"measurement": "normalized growth", "setting": "locus YJL168C, strain set2, stronger effect = lower value", "value": "0.992 (inactive)"}, {"measurement": "normalized growth", "setting": "locus YJL187C, strain SWE1 (second series), stronger effect = lower value", "value": "1.01 (inactive)"}, {"measurement": "normalized growth", "setting": "locus YJR043C, strain POL32, stronger effect = lower value", "value": "1.01 (inactive)"}, {"measurement": "normalized growth", "setting": "locus YJR066W, strain TOR1, stronger effect = lower value", "value": "0.942 (inactive)"}, {"measurement": "normalized growth", "setting": "locus YJR075W, strain HOC1, stronger effect = lower value", "value": "0.998 (inactive) and 0.252 (active)"}]}
